Records with an inconclusive call do not appear. The source made the active and inactive calls. The call rests on the fitted dose curve; in most records, active means well fitted inhibition curve with a large enough effect; inconclusive means small, poorly fitted or top-dose-only effect; inactive means flat fitted curve, though single readings scatter. Peptide text beside a SMILES is read from it.
tested on: CP315; assay: qHTS profiling for inhibitors of Plasmodium falciparum proliferation (AID 504749); further: nearly all actives have a fitted effect of over 60% in size;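 on activity, negative = inhibition: 0% = DMSO vehicle and full inhibition = artemisinin control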; details: P. falciparum in erythrocytes, SYBR Green DNA, 72 h; series mostly up to 12.8 µM; activity, negative = inhibition: at the top concentration
How it was run: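 Fluorescence of SYBR Green-bound parasite DNA, read at 485/535 nm, served as the growth measure. Infected erythrocytes were cultured with compound 72 h; artemisinin (0.29 uM) and DMSO wells defined the normalization range.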
Potency means the concentration at half of the fitted maximal effect.

Structure (SMILES) | activity, negative = inhibition | Potency
CN(C)CCCOC1C(C(O)CO)OC2OC(C)(C)O[C@@H]21 (stereo partly specified) | 5.09% [at 28.7 µM] (inactive) | 
CCC(C)C(=O)OC1CCC=C2C=CC(C)C(CCC3CC(O)CC(=O)O3)[C@@H]21 (stereo partly specified) | 0.187% [at 28.7 µM] (inactive) | 
CC(=O)OC1CCC2C3CCc4cc(O)ccc4C3CCC12C (stereo unspecified) | -1.47% [at 28.7 µM] (inactive) | 
CC[C@@]12CCCN3CCc4c(n(c5ccccc45)[C@](O)(C(=O)OC)C1)C32 (stereo partly specified) | -3.32% [at 28.7 µM] (inactive) | 
NC(C(=O)O)[C@@H]1CC(Cl)=NO1 (stereo partly specified) |  | 3.38 µM (active)
CN1CC(=O)N=C1N | -11.4% [at 28.7 µM] (inactive) | 
OCC1OC([S-])[C@H](O)C(O)C1O.[Au+] (stereo partly specified) | -3.95% [at 28.7 µM] (inactive) | 
CC(C)C1CCC(C(=O)NC(Cc2ccccc2)C(=O)O)CC1 (stereo unspecified) | 2.42% [at 28.7 µM] (inactive) | 
CCC(CCC(C)C1CCC2C3CC=C4CC(O)CC[C@@]4(C)C3CC[C@@]12C)C(C)C (stereo partly specified) | 5.08% [at 28.7 µM] (inactive) | 
C[C@]12CCC(=O)C=C1CCC1C2C(=O)C[C@]2(C)C1CC[C@]2(O)C(=O)CO (stereo partly specified) | 1.52% [at 28.7 µM] (inactive) | 
OCC1O[C@H](OC2C(CO)O[C@@](O)(CO)C2O)C(O)C(O)C1O (stereo partly specified) | -2.17% [at 28.7 µM] (inactive) | 
CC1(C)OC2CO[C@]3(COS(N)(=O)=O)OC(C)(C)OC3C2O1 (stereo partly specified) | -5.3% [at 28.7 µM] (inactive) | 
CC1(C)OC2CC(=O)OC[C@@]23C1CC(=O)[C@]1(C)C3CC[C@@]2(C)C(c3ccoc3)OC(=O)C3O[C@@]321 (stereo partly specified) | -1.46% [at 28.7 µM] (inactive) | 
CCOC(=O)C1=CC(OC(CC)CC)C(NC(C)=O)C(N)C1 (stereo unspecified) | -3.7% [at 28.7 µM] (inactive) | 
COC1C=CO[C@@]2(C)Oc3c(C)c(O)c4c(O)c(c5c(nc6cc(C)ccn65)c4c3C2=O)NC(=O)/C(C)=C\C=CC(C)C(O)[C@@H](C)C(O)C(C)[C@@H](OC(C)=O)C1C (stereo partly specified) |  | 7.57 µM (active)
COC(=O)C(Cc1ccccc1)NC(=O)C(N)CC(=O)O (stereo not drawn) (H-Asp-Phe-OMe; configuration not given here) | -6.79% [at 28.7 µM] (inactive) | 

Reference: PubChem BioAssay (NCATS)
